Test results: PubChem BioAssay (NCATS)
Records with an inconclusive call do not appear. The source made the active and inactive calls. Calls come from the whole dose curve; as a rule, active = well fitted cell-killing curve with a large enough effect; inconclusive = small, poorly fitted or top-dose-only effect, or effect the other way; inactive = flat fitted curve, though single readings scatter.

How the values were obtained:
Test in all cases: Primary qHTS to identify gynecologic anti-cancer compounds using libraries of approved drugs and bioactive compounds (AID 1345084); note: nearly all actives have a fitted effect of over 55% in size
Settings in all cases: Gynecologic cancer cell panel viability, ATPlite luminescence, 48 h; series mostly up to 57.5 µM
JEG-3 = test system: JEG-3
How it was run: (§1)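 Cell viability after 48 h drug treatment, ATPlite luminescence readout; five doses.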

OV90 = test system: OV90
How it was run: as §1

PA-1 = test system: PA-1
How it was run: as §1

SKOV3 = test system: SKOV3
How it was run: as §1

Tov-21-G = test system: Tov-21-G
How it was run: as §1

Tov112D = test system: Tov112D
How it was run: as §1
% is set by controls: 0 for no effect and ±100 for the full control effect.

CC1(C)CC2C(C1)C1(C)CCC13OC3(CO)C2O (stereo not given)
inactive: Potency (JEG-3) | Potency (OV90) | Potency (PA-1) | Potency (SKOV3) | Potency (Tov-21-G) | Potency (Tov112D)

CCCC(N[C@@H](C)C(=O)N1[C@H](C(=O)O)C[C@@H]2CCCC[C@@H]21)C(=O)OCC (stereo not given in full)
inactive: Potency (JEG-3) | Potency (OV90) | Potency (PA-1) | Potency (SKOV3) | Potency (Tov-21-G) | Potency (Tov112D)

CC(=O)OC[C@]12[C@H](OC(C)=O)C(=O)[C@@H]3[C@@H](OC(C)=O)[C@@]14O[C@@]3(C)COC(=O)c1cccnc1[C@@H](C)[C@H](C)C(=O)O[C@@H]([C@H](OC(C)=O)[C@@H]2OC(C)=O)[C@]4(C)O
inactive: Potency (JEG-3) | Potency (OV90) | Potency (PA-1) | Potency (SKOV3) | Potency (Tov-21-G) | Potency (Tov112D)

C=C1CCC2C(C)(C(=O)O)CC(O)CC2(C)C1CC/C(C)=C/C(=O)O (stereo not given)
inactive: Potency (JEG-3) | Potency (OV90) | Potency (PA-1) | Potency (SKOV3) | Potency (Tov-21-G) | Potency (Tov112D)

Cc1nn(C)c(COc2ccc(N3CCN(S(=O)(=O)N(C)C)CC3)cc2)c1-c1cccc2c(CCCOc3cccc4ccccc34)c(C(=O)O)n(CCN3CCOCC3)c12
inactive: Potency (JEG-3) | Potency (OV90) | Potency (PA-1) | Potency (SKOV3) | Potency (Tov-21-G) | Potency (Tov112D)

C=CC1(C)CC(OC(=O)C(=C)C(O)COC(C)=O)C(C(=C)C(=O)OC)C(O)C1C(=C)CO (stereo not given)
inactive: Potency (JEG-3) | Potency (OV90) | Potency (PA-1) | Potency (SKOV3) | Potency (Tov-21-G) | Potency (Tov112D)

CC[C@H](/C=C/[C@@H](C)[C@H]1CC[C@H]2[C@@H]3CC=C4C[C@@H](O)CC[C@]4(C)[C@H]3CC[C@]12C)C(C)C
inactive: activity change, negative = cytotoxicity (JEG-3) 3.22% [at 6.55 µM] | activity change, negative = cytotoxicity (OV90) 2.68% [at 6.55 µM] | activity change, negative = cytotoxicity (PA-1) 2.16% [at 6.55 µM] | activity change, negative = cytotoxicity (SKOV3) 8.88% [at 6.55 µM] | activity change, negative = cytotoxicity (Tov-21-G) 16.8% [at 6.55 µM] | activity change, negative = cytotoxicity (Tov112D) -1.77% [at 6.55 µM]

CNC(=O)c1ccc2cc([C@@]3(O)CCn4cncc43)ccc2c1
inactive: Potency (JEG-3) | Potency (OV90) | Potency (PA-1) | Potency (SKOV3) | Potency (Tov-21-G) | Potency (Tov112D)

O=C(NCc1ccc(OC(F)(F)F)cc1)C1c2ccccc2C(=O)N1C1CCOCC1 (stereo not given)
inactive: Potency (JEG-3) | Potency (OV90) | Potency (PA-1) | Potency (SKOV3) | Potency (Tov-21-G) | Potency (Tov112D)

C[C@@H]1O[C@@H](O[C@H]2[C@H](O[C@H]3CC[C@@]4(C)C(CC[C@]5(C)C4CC=C4C6CC(C)(C)CC[C@]6(C(=O)O[C@@H]6O[C@H](CO[C@@H]7O[C@H](CO)[C@@H](O[C@@H]8O[C@@H](C)[C@H](O)[C@@H](O)[C@H]8O)[C@H](O)[C@H]7O)[C@@H](O)[C@H](O)[C@H]6O)CC[C@]45C)[C@]3(C)CO)OC[C@H](O)[C@@H]2O)[C@H](O)[C@H](O)[C@H]1O (stereo not given in full)
inactive: activity change, negative = cytotoxicity (JEG-3) -11.6% [at 6.55 µM] | activity change, negative = cytotoxicity (OV90) -14.8% [at 6.55 µM] | activity change, negative = cytotoxicity (PA-1) -4.46% [at 6.55 µM] | activity change, negative = cytotoxicity (SKOV3) -11.7% [at 6.55 µM] | activity change, negative = cytotoxicity (Tov-21-G) 8.28% [at 6.55 µM] | activity change, negative = cytotoxicity (Tov112D) -13.6% [at 6.55 µM]

C/C=C(\C)C(=O)O[C@H]1[C@@H](O[C@]2(COC(=O)CC(C)C)O[C@H](COC(=O)C(C)C)[C@@H](OC(C)=O)[C@@H]2O)O[C@H](COC(C)=O)[C@@H](O)[C@@H]1O
inactive: Potency (JEG-3) | Potency (OV90) | Potency (PA-1) | Potency (SKOV3) | Potency (Tov-21-G) | Potency (Tov112D)

CC1=C2C(=O)O[C@@H](c3ccoc3)[C@]2(C)CCC1
inactive: Potency (JEG-3) | Potency (OV90) | Potency (PA-1) | Potency (SKOV3) | Potency (Tov-21-G) | Potency (Tov112D)

C[C@@H]1C(=O)O[C@H]2[C@H]1CC[C@@]1(C)C(=O)C=C[C@](C)(O)[C@H]21
inactive: Potency (JEG-3) | Potency (OV90) | Potency (PA-1) | Potency (SKOV3) | Potency (Tov-21-G) | Potency (Tov112D)

O=C(OCC12OC1C=CC(OC(=O)c1ccccc1)C2O)c1ccccc1 (stereo not given)
inactive: Potency (JEG-3) | Potency (OV90) | Potency (PA-1) | Potency (SKOV3) | Potency (Tov-21-G) | Potency (Tov112D)

COc1ccc2c3c1O[C@H]1C[C@@H](O)C=C[C@@]31CCN(C)C2
inactive: Potency (JEG-3) | Potency (OV90) | Potency (PA-1) | Potency (SKOV3) | Potency (Tov-21-G) | Potency (Tov112D)

C[C@H]1CN(C[C@H](Cc2ccccc2)C(=O)NCC(=O)O)CC[C@@]1(C)c1cccc(O)c1
inactive: Potency (JEG-3) | Potency (OV90) | Potency (PA-1) | Potency (SKOV3) | Potency (Tov-21-G) | Potency (Tov112D)

CC1=CC(=O)CC(C)(C)C1CCC(C)OC1OC(COC(=O)c2cc(O)c(O)c(O)c2)C(O)C(O)C1O (stereo not given)
inactive: Potency (JEG-3) | Potency (OV90) | Potency (PA-1) | Potency (SKOV3) | Potency (Tov-21-G) | Potency (Tov112D)

C[C@@H]1CC[C@]2(C(=O)O)CC[C@]3(C)C(=CCC4[C@]5(C)C(CC[C@]43C)C(C)(C)[C@@H](O)[C@H](O)[C@@H]5O)C2[C@]1(C)O (stereo not given in full)
inactive: Potency (JEG-3) | Potency (OV90) | Potency (PA-1) | Potency (SKOV3) | Potency (Tov-21-G) | Potency (Tov112D)

CC(C)[C@@H](C)/C=C/[C@@H](C)[C@H]1CC[C@H]2C3=CC=C4C[C@@H](O)CC[C@]4(C)[C@H]3CC[C@]12C
inactive: Potency (JEG-3) | Potency (OV90) | Potency (PA-1) | Potency (SKOV3) | Potency (Tov-21-G) | Potency (Tov112D)

COc1cc(NC(=O)c2ccccn2)ccc1Cl
inactive: Potency (JEG-3) | Potency (OV90) | Potency (PA-1) | Potency (SKOV3) | Potency (Tov-21-G) | Potency (Tov112D)
